From PubChem BioAssay
HCV inh: blocks hepatitis C virus; Huh7.5.1 HCVcc-Cre infection, luciferase reporter, 44 h; Potency, µM (top dose mostly 41.8 µM), without a hit: at the top dose activity change, negative = inhibition, actives largely listed as inhibitors; 3.4% of 340,000 active; AID 651820; also: potency is read from the fitted curve at half-maximal effect
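Luciferase read-out (15 sec integration) after a 15 min room-temperature substrate step quantifies HCVcc-Cre infection. Cells, 1,000 per well, had compound added 4 h post-plating, then virus at ~0.5 moi, and were cultured 44 h.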
Pf growth 96h: P. falciparum growth inhibition at 96 hour, primary screen for plastid delayed-death inhibitors; Potency, µM (top dose mostly 28.7 µM), for inactives: at the highest dose activity change, negative = inhibition, actives largely listed as inhibitors; 6.9% of 320,000 active; P. falciparum luciferase reporter growth, 96 h; also: potency is read from the fitted curve at half-maximal effect
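96 h incubation, 37 C, 5% CO2, of luciferase-reporter P. falciparum-infected RBCs (2% hematocrit, 0.05% parasitemia final) with test compounds; endpoint luminescence.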
Marburg entry inh: Marburg virus entry inhibition | Marburg virus pseudotyped entry inhibition, cell reporter | Potency, µM (highest dose often 37.8 µM), inactives show at the highest dose activity change, negative = inhibition, most hits filed as inhibitors | 1.8% of 300,000 active; calls by dose curve; tested in HEK293 cells; also: potency is read from the fitted curve at half-maximal effect
Pf growth 48h: P. falciparum growth inhibition at 48 hours (one generation). Potency, µM (series often up to 28.7 µM), for the others: top-dose activity change, negative = inhibition, most hits filed as inhibitors. 5.9% of 310,000 active. P. falciparum luciferase growth in erythrocytes, 48 h; also: potency is read from the fitted curve at half-maximal effect
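Cell-based growth assay: transgenic P. falciparum expressing firefly luciferase, cultured in red cells within RPMI 1640 containing 0.5% w/v Albumax, 24 mM bicarbonate and gentamycin. A drop in luciferase activity indicates inhibition.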
Lassa entry inh: Lassa virus entry inhibition | Potency, µM (top dose mostly 37.9 µM), for inactives: at the highest dose activity change, negative = inhibition, most hits filed as inhibitors | Lassa virus pseudotype entry inhibition, cell reporter | AID 540256 | 1.2% of 300,000 active; calls by dose curve; tested in HEK293 cells; also: potency is read from the fitted curve at half-maximal effect; nearly all actives have a fitted effect of over 50% in size
HCMV inh: human cytomegalovirus inhibition; HFF cells, HCMV-luciferase reporter, 72 h; stronger effect = lower value; activity change, negative = inhibition, % at 57.5 µM; 4.5% of 410,000 active; in the data active = activity change below about -60%; inconclusive = no clear call, values can overlap the other calls; inactive = above about -39%
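Steps: HFFs plated, 16 h 37C; compounds added; HCMV-luciferase added to MOI 1 PFU/cell; 72 h 37C; OneGlo reagent, 5 min room temperature; luminescence read, normalized to controls.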
Active calls of the source: *; u = inconclusive; x = no result given; [ ] = remark or other dose. Rows were chosen to be rich in hits. Some 14% of all compounds tested hit in one or more screens of this group. Unless noted, calls follow the shape of the dose curve; as a rule, active = well fitted inhibition curve with a large enough effect; inconclusive = small, poorly fitted or top-dose-only effect, or another doubt; inactive = no such curve, though single readings can be large or run the other way. % is scaled to controls: 0 for no effect and ±100 for the full control effect.

SMILES | HCV inh | Pf growth 96h | Marburg entry inh | Pf growth 48h | Lassa entry inh | HCMV inh
COc1ccccc1CNC(=O)CCn1cnc2ccccc2c1=O | x | x | x | x | 8%[46.1 µM] | 8
Cn1c(=O)c2c(nc(NCc3ccccc3)n2C)n(C)c1=O | 12% | x | 14% | -7% | 0% | 50
COc1ccc(-c2csc3ncnc(N4CCN(S(=O)(=O)c5cccc(C(F)(F)F)c5)CC4)c23)cc1 | u | 1% | 1% | 10µM* | 4% | u
Cc1ccc(-c2nn(-c3ccccc3)cc2/C=C(\C#N)C(=O)NCc2ccccc2)cc1 | 8% | 44% | 15% | 14% | u | 2
COc1ccc(S(=O)(=O)c2c(O)c3ccc(C(=O)NCc4ccc(F)cc4)cc3[nH]c2=O)cc1 | x | x | x | x | 21%[46.1 µM] | 4
N#CCCN(C(=O)CCl)c1cccc(Cl)c1 | u | 5.2µM* | x | u | x | 13
CCOC(=O)N1CCN(S(=O)(=O)c2cc([N+](=O)[O-])ccc2C)CC1 | 5% | 131% | x | 13% | x | -13
Cc1ccc(S(=O)(=O)N2CCN(Cc3cc(C(C)(C)C)ccc3O)CC2)cc1 | u | u | x | 12µM* | x | -36
O=C(CSc1n[nH]c(-c2ccccn2)n1)Nc1cccc(Cl)c1 | 10µM* | u | u | u | u | -98*
OC(COC(c1ccc(F)cc1)c1ccc(F)cc1)CN1CCc2ccccc2C1 (stereo not drawn) | u | u | u | u | -22% | -61*
CCC(C)[C@H](NS(=O)(=O)c1ccc(C)cc1)C(=O)N1CCC(C(=O)N2CCC(C(N)=O)CC2)CC1 (stereo partly drawn) | -7% | -24% | x | -4% | x | 16
N#CCCN/N=C(/Cc1nc2ccccc2[nH]1)c1cccc(Cl)c1 | u | x | -8% | 10µM* | u | 92
Cc1ccc(S(=O)(=O)N2C[C@@H]3CCCC[C@@H]3[C@@H](C)[C@H]2c2cn(Cc3ccccc3)c3ncccc23)cc1 | u | x | x | x | x | -86*
CCOC(=O)c1ccc(NC(=O)Nc2nncs2)cc1 | x | x | x | x | x | -75*
CC1CCN(CCCNC(=O)CN2CCN(Cc3ccc(Cl)cc3)C2=O)CC1 | 3%[8.37 µM] | -6% | -20% | 14% | 11% | u
C[C@H]1COC(=O)[C@H](Cc2ccccc2)NC(=O)[C@@H](C)COC(=O)[C@H](Cc2ccccc2)NC1=O | x | x | -12%[14.2 µM] | x | x | x
COC(=O)c1c(-c2cccs2)csc1NC(=O)COc1ccc(C(C)(C)C)cc1 | x | x | 5%[46.1 µM] | x | 2%[46.1 µM] | -13
CCN1CCN(c2cc(C)c3cc(NC(=O)c4ccncc4)ccc3n2)CC1 | -11% | -4% | x | x | x | 14
CC(C)c1ccc(S(=O)(=O)c2cn(Cc3ccc(F)cc3)c3cc4c(cc3c2=O)OCO4)cc1 | 10% | -5% | -10% | u | -3% | x
COc1ccc(-c2noc(CSc3nc(N)c(-c4ccccc4)c(=O)[nH]3)n2)cc1OC | u | -8% | -6% | 10% | -12% | -14
COc1cccc(-n2c(SCC(=O)NC3CCCC3)nnc2-c2ccco2)c1 | 13% | -2% | -2%[46.1 µM] | 2.1µM* | 4% | -20
CCOc1ccccc1-c1ccc(C(=O)NCc2ccccc2)o1 | 14µM* | 7.4µM* | 7% | u | 7.3µM* | -2
C[C@H]1[C@@H](NC(=O)Nc2ccc3c(c2)OCO3)CC[C@@]23CCCN2C(=O)CCC[C@@H]13 | x | x | x | x | x | -92*
CCOC(=O)c1ccc(NC(=O)c2cc3c(n(-c4ccc(C)cc4)c2=O)CC(C)(C)CC3=O)cc1 | x | x | 4%[46.1 µM] | x | -7%[46.1 µM] | -7
COc1cc(C2C(c3ccccc3)C(c3cc(OC)cc(=O)o3)C2c2ccccc2)oc(=O)c1 (stereo not drawn) | 10% | x | x | x | x | u
COC(=O)C1=C(C(=O)OC)C2CCCC1C1N=NN(c3ccccc3)C21 (stereo not drawn) | x | x | x | x | x | 18
